Reference: PubChem BioAssay (NCATS)
Where “and” joins values, the source holds several entries; their conditions need not be identical. Identical values can stand only once. Results filed as inconclusive are left out. Calls of active or inactive are those of the source. Calls follow the shape of the dose curve; as a rule, active = well fitted curve in the direction sought with a large enough effect; inconclusive = small, poorly fitted or top-dose-only effect, or another doubt; inactive = no such curve, though single readings can be large; an effect the other way counts as inactive or inconclusive.

Legend:
[1] = biological target: Cellular tumor antigen p53 (Homo sapiens) (UniProt P04637); test: Primary qHTS for small molecule compounds that upregulate eGFP-tagged delta133p53alpha (in N-terminal) cells. (AID 2060322); settings: NCI-H358 eGFP-delta133p53alpha fluorescence, 24 h; activation: stronger effect = higher value;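 also: 0% = DMSO vehicle and 100% = reference activator; nearly all actives have a fitted effect of over 75% in size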
Method in brief: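 NCI-H358 cells pre-induced 24 h with 10 ng/ml doxycycline to express N-terminal eGFP-delta133p53alpha, then dosed 24 h at 37C without doxycycline; fixed, Hoechst-stained, GFP intensity by laser scanning cytometry, normalized to DMSO (0%) and 57.5 uM 5-azacytidine (100%).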

[2] = BET inhibitor-based combinations targeting novel dependencies in MECOM-rearranged (r) AML: SET-2 cell line (AID 2202231); settings: SET-2 AML cells viability, CellTiter-Glo luminescence, 48 h; viability: stronger effect = lower value, concentration not given here; also: nearly all actives have a fitted effect of over 35% in size; also: potency is read from the fitted curve at half-maximal effect;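 as to viability: plate controls were DMSO treated cells for no effect and wells without cells for full effect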
Method in brief: (§1)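 500 cells/well; 11-pt dose curve; 48 h, standard incubator; CellTiter-Glo luminescence after 15 min RT; DMSO/empty-well normalization; AUC plus Z-AUC (mean-centered within each line).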

[3] = BET inhibitor-based combinations targeting novel dependencies in MECOM-rearranged (r) AML: OCI-AML3 cell line (AID 2202232); settings: CellTiter-Glo luminescence, 48 h; Potency: OCI-AML3 viability; series mostly up to 46 µM; also: nearly all actives have a fitted effect of over 35% in size; also: potency is read from the fitted curve at half-maximal effect
Method in brief: as §1

[4] = BET inhibitor-based combinations targeting novel dependencies in MECOM-rearranged (r) AML: MV-4-11 cell line (AID 2202233); settings: MV-4-11 AML viability, CellTiter-Glo luminescence, 48 h; series mostly up to 46 µM; also: nearly all actives have a fitted effect of over 45% in size; also: potency is read from the fitted curve at half-maximal effect
Method in brief: (§2)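 Cells were plated at 500 per well and exposed to each drug across an 11-point dose range for 48 hr at standard incubator conditions. Viability was read by CellTiter-Glo luminescence, and activity was expressed as AUC and per-cell-line Z-transformed AUC.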

[5] = BET inhibitor-based combinations targeting novel dependencies in MECOM-rearranged (r) AML: HNT-34 cell line (AID 2202234); settings: HNT-34 AML viability, CellTiter-Glo luminescence, 48 h; series mostly up to 46 µM; also: nearly all actives have a fitted effect of over 35% in size; also: potency is read from the fitted curve at half-maximal effect
Method in brief: as §2

[6] = BET inhibitor-based combinations targeting novel dependencies in MECOM-rearranged (r) AML: UCSD-AML1 cell line (AID 2202235); settings: UCSD-AML1 AML cells viability, CellTiter-Glo, 48 h; series mostly up to 46 µM; also: nearly all actives have a fitted effect of over 40% in size; also: potency is read from the fitted curve at half-maximal effect
Method in brief: as §2

[7] = BET inhibitor-based combinations targeting novel dependencies in MECOM-rearranged (r) AML: AML-194 cell line (AID 2202237; also: nearly all actives have a fitted effect of over 40% in size; also: potency is read from the fitted curve at half-maximal effect); settings: AML-194 (MECOM-r AML) viability, CellTiter-Glo, 48 h; series mostly up to 46 µM
Method in brief: as §1

[8] = BET inhibitor-based combinations targeting novel dependencies in MECOM-rearranged (r) AML: AML-191 cell line (AID 2202236;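 also: plate controls were vehicle wells for no effect and wells without cells for full effect; nearly all actives have a fitted effect of over 35% in size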); settings: AML-191 viability, CellTiter-Glo luminescence, 48 h; series mostly up to 46 µM
Method in brief: as §1

Sequence of Cellular tumor antigen p53 (Homo sapiens) (P04637 whole entry, looked up): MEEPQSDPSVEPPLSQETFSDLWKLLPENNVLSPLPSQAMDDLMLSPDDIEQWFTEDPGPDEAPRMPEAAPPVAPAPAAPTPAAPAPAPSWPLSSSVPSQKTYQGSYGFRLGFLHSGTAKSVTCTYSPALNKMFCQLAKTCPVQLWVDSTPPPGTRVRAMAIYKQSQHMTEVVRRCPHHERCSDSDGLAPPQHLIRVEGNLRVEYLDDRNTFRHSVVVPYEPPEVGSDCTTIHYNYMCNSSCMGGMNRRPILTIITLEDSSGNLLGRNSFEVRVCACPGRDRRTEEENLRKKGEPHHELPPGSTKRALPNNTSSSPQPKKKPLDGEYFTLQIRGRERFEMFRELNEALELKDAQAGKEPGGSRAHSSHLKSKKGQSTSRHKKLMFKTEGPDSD

COC1CCC(C(=O)c2ccc3nc4c(cc3c2)CCCO4)CC1 (stereo not given)
inactive: activation [1] -1.02% | viability [2] 105% | Potency [3] | Potency [4] | Potency [5] | Potency [6] | Potency [7]

CC[C@]1(O)C[C@H]2CN(CCc3c([nH]c4ccccc34)[C@@](C(=O)OC)(c3cc4c(cc3OC)N(C=O)[C@H]3[C@@](O)(C(=O)OC)[C@H](OC(C)=O)[C@]5(CC)C=CCN6CC[C@]43[C@@H]65)C2)C1
inactive: activation [1] 54.7%
active: Potency [2] 833 nM | Potency [3] 166 nM | Potency [4] 166 nM | Potency [5] 209 nM | Potency [6] 235 nM | Potency [7] 296 nM

CC(C)C(C)C=CC(C)C1CCC2C3=CC=C4CC(O)CCC4(C)C3CCC21C (stereo not given)
inactive: activation [1] 11% | viability [2] 121% | Potency [3] | Potency [4] | Potency [5] | Potency [8]

CC(C)[C@H](O)C(=O)N[C@@H](C)C(=O)N[C@@H]1C(=O)N(C)CCc2ccccc21
inactive: activation [1] 28.1% | viability [2] 117% | Potency [3] | Potency [4] | Potency [5] | Potency [6] | Potency [8] | Potency [7]

N#Cc1ccc(NC(=O)Nc2ccccc2Br)c2n[nH]nc12
active: Potency [3] 14800 nM
inactive: activation [1] -2.35% | viability [2] 105% | Potency [4] | Potency [5] | Potency [6] | Potency [7]

OC[C@H]1OC(O)C[C@@H](O)[C@H]1O (stereo not given in full)
inactive: activation [1] 27.8% | viability [2] 110% | Potency [3] | Potency [4] | Potency [5] | Potency [6] | Potency [7]

Cc1ncc([N+](=O)[O-])n1CC(C)O (stereo not given)
inactive: activation [1] 12.6% and -16.1% | viability [2] 124% | Potency [3] | Potency [4] | Potency [5] | Potency [6] | Potency [8] | Potency [7]
